Laboratory results published in PubChem BioAssay AID2108 (National Center for Advancing Translational Sciences (NCATS), 2009).
Results filed as inconclusive are left out. Calls follow the shape of the dose curve; as a rule, active = well fitted curve in the direction sought with a large enough effect; inconclusive = small, poorly fitted or top-dose-only effect, or effect the other way, or another doubt; inactive = no such curve, though single readings can be large or run the other way.

target: Alpha-galactosidase A (Homo sapiens) (UniProt P06280); assay: Confirmation of Inhibitors of Human alpha-Galactosidase Using Spleen Homogenate; details: alpha-galactosidase enzyme activity; series mostly up to 56.2 µM; activity change: at the top concentration; also: 0% is about no effect
Outline: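 AC50 values come from Hill-equation fits of normalised 4-methylumbelliferone fluorescence (365/440 nm, read after NaOH/glycine stop). Enzyme source: spleen homogenate; substrate 1 mM final; pH 5.0 citrate buffer; 40 min at 37C; compound titration 0.5 nM–58 uM.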

Alpha-galactosidase A (Homo sapiens), sequence (P06280 32-429 limits assumed): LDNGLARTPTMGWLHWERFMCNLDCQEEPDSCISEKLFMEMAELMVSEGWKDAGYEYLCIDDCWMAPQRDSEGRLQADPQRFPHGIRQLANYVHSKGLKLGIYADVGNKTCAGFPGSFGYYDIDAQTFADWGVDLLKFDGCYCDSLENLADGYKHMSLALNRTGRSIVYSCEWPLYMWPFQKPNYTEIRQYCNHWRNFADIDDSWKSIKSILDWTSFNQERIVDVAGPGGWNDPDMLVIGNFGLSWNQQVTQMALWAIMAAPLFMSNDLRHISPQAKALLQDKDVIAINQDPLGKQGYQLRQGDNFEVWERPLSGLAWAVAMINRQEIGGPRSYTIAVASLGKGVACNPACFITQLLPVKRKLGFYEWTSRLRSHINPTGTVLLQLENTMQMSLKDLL

Activity change, inactive:
Cc1c(OCC(F)(F)F)ccnc1CS(=O)c1nc2ccccc2[nH]1 (configuration not stated) -5.23% [at 287 µM]
Brc1ccc(C=Nc2ccc(Nc3ccccc3)cc2)s1 -2.92%
COc1ccc(C2C3=C(CCCC3=O)N(CC(=O)O)C3=C2C(=O)CCC3)cc1Cl 25.7%
CCOC(=O)c1cc2c(=O)n3cccc(C)c3nc2n(CCCOC)c1=NC(=O)c1cccnc1 16.7% [at 23.6 µM]
O=C(O)c1c[nH]c2ccc(S(=O)(=O)N3CCOCC3)cc12 -1.11%
CCCn1c(=O)c2c(C(F)(F)F)cc(-c3cccs3)nc2n(CCC)c1=O 19.4%
Cc1ccccc1S(=O)(=O)N1CCOCC1 3.91%
CC1(CCc2ccc3c(c2)OCO3)NC(=O)c2ccccc2N1 (configuration not stated) -1.65% [at 23.6 µM]
OCC1NCC(O)C(O)C1O (configuration not stated) -3.01%
c1ccc(-c2nc3nc4ccccc4nc3n2CC2CCCO2)cc1 (configuration not stated) 10.5% [at 23.6 µM]
NC(=S)NN=C1c2cc(S(=O)(=O)N3CCOCC3)ccc2-c2ccc(S(=O)(=O)N3CCOCC3)cc21 5.73%
O=S(=O)(c1cccc(Br)c1)N1CCOCC1 -13.3%
COC(=O)c1ccccc1S(=O)(=O)N1CCOCC1 -15.4%
CCCCCCc1cc2cc(C(=O)NC)c(=N)oc2cc1O 71.6%
Cc1cc(C)c(C(=O)Cn2cnc3cc([N+](=O)[O-])ccc3c2=O)cc1C 11.1% [at 23.6 µM]
Nc1ccc(S(=O)(=O)N2CCOCC2)cc1 12.2%
O=C(CSc1nc(C2CC2)nc2ccccc12)Nc1cccc(O)c1 -0.88%
